According to PubChem BioAssay AID434970 (Sanford-Burnham Center for Chemical Genomics, 2010):
Screen size: about 11,000 compounds; about 310 (2.8%) were called active. This is one part of a sample in which actives are shown more often than they occur. Cut-off read from the data, not from the text of the source: active = activity change below about -85%; inactive = the rest.

Tested on: intestinal alkaline phosphatase [Mus musculus]
Experiment: mouse intestinal phosphatase enzyme activation – biochemical, luminescence, single concentration, confirmation (AID 434970)
Details: purified mouse IAP, CDP-Star luminescence, 30 min, at 10 µM; activation factor: measured here: IAP activation factor, stronger effect = higher value; activity change, negative = activation: stronger effect = lower value

Row | SMILES | activation factor | activity change, negative = activation
1 | COc1ccc(Cl)cc1NC(=S)NCCSc1ccc(C)cc1 | 1.43 | -42.5% (inactive)
2 | Cc1csc(NC(=O)Nc2cccc(Cl)c2)n1 | 1.11 | -11.1% (inactive)
3 | CC(C)[C@@H](CO)N(C)S(=O)(=O)c1ccccc1Br | 1.01 | -0.85% (inactive)
4 | COc1ccc2c(C)c(C(=O)O)oc2c1 | 0.933 | 6.65% (inactive)
5 | CCOc1ccc(NC(=O)CS(=O)CC(=O)NC2CCCc3ccccc32)cc1 (configuration not stated) | 1 | -0.45% (inactive)
6 | Cn1c(=O)c2c(nc(SCC(=O)N3CCCCCC3)n2C)n(C)c1=O | 1.08 | -7.85% (inactive)
7 | CCOC(=O)c1ccc(NC(=O)NCc2ccccc2OC)cc1 | 1.8 | -79.8% (inactive)
8 | S=C(NCc1ccccc1)Nc1ccc(Oc2ccccc2)cc1 | 1.49 | -49% (inactive)
9 | O=C(O)C1C2C=CC(O2)C1C(=O)NCCC1=CCCCC1 (configuration not stated) | 1.12 | -12.2% (inactive)
10 | Cc1ccc(NCc2nnc(SCC(=O)N3CCCc4ccccc43)o2)c(C)c1 | 1.02 | -2.3% (inactive)
11 | COc1cccc(NC(=O)Nc2ccc(C)c(Cl)c2)c1 | 2.17 | -117% (active)
12 | C=CCn1cc(CN2CCC(C(=O)Nc3cccc(-c4cccc(F)c4)c3)CC2)c(C)n1 | 2.94 | -194% (active)
13 | Cc1cccc(C)c1NC(=O)CS(=O)CC(=O)NC1CCCc2ccccc21 (configuration not stated) | 1.11 | -11.2% (inactive)
14 | CCN(CC)CCNC(=O)Cn1nc(-c2ccccc2)c2ccccc2c1=O | 0.954 | 4.6% (inactive)
15 | Cc1ccc(S(=O)(=O)N(CC(=O)Nc2cccc(N(C)S(C)(=O)=O)c2)c2ccc(Cl)c(Cl)c2)cc1 | 1.73 | -73.1% (inactive)
16 | c1ccc(-n2nnnc2SCc2cccc3nsnc23)cc1 | 0.908 | 9.2% (inactive)
17 | CCc1cccc(CN2CCC(CNC(=O)Nc3ccc(Cl)cc3)CC2)c1 | 1.68 | -67.9% (inactive)
18 | Cc1cc2c(ncn2C)c(NS(=O)(=O)c2cc(Cl)ccc2Cl)c1C | 0.946 | 5.45% (inactive)
19 | C#CCOCCOCCOCCNc1nc(N2CCN(C(=O)CCCCCCCCCCNC(=O)Cn3cc(CCCCCN)nn3)CC2)nc(N2CCN(C(=O)CCCCCCCCCCNC(=O)Cn3cc(C[C@@H](C)O)nn3)CC2)n1 | 2.22 | -122% (active)

Row | SMILES | activation factor | activity change, negative = activation
20 | Cc1cc(Cn2nc(-c3ccccc3)cc2C(=O)NCc2cccc(Br)c2)on1 | 3.29 | -230% (active)
21 | CCOC(=O)CC1(c2ccccc2)CCOC(C)(C)C1 (configuration not stated) | 0.94 | 6.05% (inactive)
22 | O=C(Nc1cccc(C(F)(F)F)c1)NC1CCCCC1 | 2.1 | -110% (active)
23 | N#CCc1ccc(NC(=O)Nc2cccc(Cl)c2)cc1 | 1.88 | -87.6% (inactive)
24 | O=C(NCc1cccc2ccccc12)Nc1ccccc1 | 1.74 | -74.1% (inactive)
25 | CCn1ncc(C2=NOC(C(=O)Nc3ccc(C)cc3)C2)c1C (configuration not stated) | 1.07 | -7.35% (inactive)
26 | COc1ccc2[nH]c3c(c2c1)CCN1C(=O)C(CC(=O)NC/C=C(\C)CCC=C(C)C)C[C@H](C(=O)N(C(C)C)C(C)C)[C@@]31C (some centres not stated) | 2 | -100% (active)
27 | Cc1cc(C)cc(NC(=O)Nc2ccc(-n3ccc(C(F)(F)F)n3)cc2)c1 | 2.36 | -136% (active)
28 | Cn1nnnc1SCC(=O)N1CCN(c2ccc(Cl)cc2)CC1 | 1.06 | -5.85% (inactive)
29 | COc1ccc(CCNC(=O)c2ccc(Cl)cc2Cl)cc1 | 1.19 | -18.9% (inactive)
30 | Cc1ccc(CNC(=O)COC(=O)c2c(C)noc2C)cc1 | 0.891 | 10.9% (inactive)
31 | CCC(NC(=S)NCc1ccc(F)cc1)c1ccc(C(C)C)cc1 (configuration not stated) | 1.39 | -38.5% (inactive)
32 | CCOC(=O)C1C(C(=O)OC)=C(C2=CCCCC2)c2ccccc2N1S(=O)(=O)C(F)(F)F (configuration not stated) | 0.97 | 3% (inactive)
33 | Cc1ccc(C2CC(=O)Oc3cc(C)cc(C)c32)cc1 (configuration not stated) | 1.06 | -5.5% (inactive)
34 | Cc1ccc(NC(=O)Nc2ccccc2F)cc1S(=O)(=O)N1CCOCC1 | 1.52 | -51.6% (inactive)
35 | O=C(CCS(=O)(=O)c1cccc2nonc12)Nc1cccc2c1CCCC2 | 0.972 | 2.85% (inactive)
36 | CC(=O)c1cccc(NC(=O)Nc2cccnc2)c1 | 1 | -0.35% (inactive)
37 | O=C1[C@@H](Oc2ccccc2)[C@@H](c2ccccc2)N1c1ccccc1 | 0.938 | 6.25% (inactive)
38 | CC1=NN(/C(=N\c2nnc(C)s2)Nc2ccc(C(C)(C)C)cc2)[C@H](c2ccc(C)cc2)S1 | 0.976 | 2.45% (inactive)

Row | SMILES | activation factor | activity change, negative = activation
39 | Cc1ccc(NC(=O)CCn2nc(C)cc2C)cc1 | 1.12 | -11.6% (inactive)
40 | C=CCn1c(Br)nc2c1c(=O)[nH]c(=O)n2C | 0.97 | 2.95% (inactive)
41 | CCOc1ccc(CCNC(=O)c2cc(-c3ccccc3)c(N3CCOCC3)s2)cc1 | 2.1 | -110% (active)
42 | CCNS(=O)(=O)c1ccc(NC(=O)Nc2cccc(C(F)(F)F)c2)cc1 | 1.77 | -76.7% (inactive)
43 | Cn1cc(NC(=O)Nc2ccc(C(F)(F)F)cc2)c(C(F)(F)F)n1 | 1.86 | -86.1% (inactive)
44 | S=C(NCc1ccccc1)NC1CCCc2ccccc21 (configuration not stated) | 1.87 | -86.8% (inactive)
45 | CCCOc1ccc(C(=O)NCCO)cc1 | 1.01 | -1.1% (inactive)
46 | O=C(CCl)Oc1ccc2occ(C(=O)c3cccs3)c2c1 | 0.89 | 11% (inactive)
47 | C=C(C)Cn1c(=O)c2c(nc3n2CCN3c2cccc(Cl)c2C)n(C)c1=O | 0.924 | 7.6% (inactive)
48 | O=C(Nc1ccc(Br)cc1)Nc1ccccc1F | 1.81 | -81.1% (inactive)
49 | Cc1ccc(NC(=S)NC2CCSc3ccccc32)cc1 (configuration not stated) | 1.37 | -36.6% (inactive)
50 | CC[C@]12c3[nH]c4cc(-c5ccco5)ccc4c3CCN1C(=O)[C@@H](CC(=O)NCc1ccco1)C[C@@H]2C(=O)N1CCN(C(=O)C2CC2)CC1 | 1.23 | -22.7% (inactive)
51 | CC(=O)c1cccc(NC(=O)NC(C)C2CCCO2)c1 (configuration not stated) | 1.12 | -12.2% (inactive)
52 | CC(=O)c1ccc2c(c1)N(C)c1ccccc1S2 | 0.875 | 12.5% (inactive)
53 | O=C(Nc1ccc2nc(-c3ccc4nc[nH]c4c3)[nH]c2c1)c1cccs1 | 1.05 | -5.3% (inactive)
54 | Cc1ccc(NC(=O)C2CC(=O)n3c(nc4ccccc43)N2)cc1Cl (configuration not stated) | 2.25 | -125% (active)
55 | CCC(C(=O)NCCC(C)C)n1ccc2cc(S(=O)(=O)N3CCCCC3)ccc21 (configuration not stated) | 2.59 | -159% (active)
56 | Cc1cccc(NC(=O)C2=C(O)c3ccccc3N(C)S2(=O)=O)c1 | 0.998 | 0.2% (inactive)
